Whole data set: some 16,000 sequences, median “rpm ratio (pull-down/input)” near 0.5, cut for the highest 2% near 5.5. What follows is part of a selection rich in the highest values, with near analogues and random picks from the rest.

This assay addresses T1, MBP-FoxP3dN (Mus musculus, UniProt Q99JB6 188-423).
T1 sequence: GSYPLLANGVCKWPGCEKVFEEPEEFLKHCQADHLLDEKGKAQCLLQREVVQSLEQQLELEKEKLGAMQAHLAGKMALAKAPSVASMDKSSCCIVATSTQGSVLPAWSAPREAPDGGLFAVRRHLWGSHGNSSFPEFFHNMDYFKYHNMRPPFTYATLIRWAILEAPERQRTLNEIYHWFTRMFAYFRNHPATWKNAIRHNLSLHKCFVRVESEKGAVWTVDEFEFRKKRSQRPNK
Briefly: PD-seq (MBP pull-down with sequencing); 20 mM Tris-HCl pH 7.5, 100 mM NaCl, 1.5 mM MgCl2, 0.4 uM protein, 0.1 uM dsDNA library, 30 min, room temperature, amylose pull-down; high values mean tight binding. Conditions: protein: recombinant; tags: His6-MBP; chain copies: 2; dsDNA, one strand shown. In a few lines:
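Binding is reads-per-million enrichment of pull-down over input, with replicates pooled. It comes from 30 min room-temperature incubation in Tris pH 7.5 buffer with NaCl and MgCl2 of 0.4 µM His6-MBP-tagged, N-terminally truncated mouse FoxP3 or FoxP1 fragment from E. coli with 0.1 µM Klenow-filled degenerate double-stranded DNA library, followed by amylose resin capture, three washes and Illumina sequencing of the released DNA.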
As for “GATGATTGTTCTCCCAGCTGATGAATTTTATGACTCGAGTAAACAAATTTTCCTAATCTTTCTGTTCAAGCGCCATCTAC”, the binding signal is 0.491 RPM ratio (pull-down/input).
Consider “GATGATTGTTCTCCCAGCTGATGAATTATCCTGCTCGAGTAAACAAATTTTCCTAATCTTTCTGTTCAAGCGCCATCTAC”, for which the binding signal is 0.234 RPM ratio (pull-down/input).
To “GATGATTGTTCTCCCAGCTGATGAATTGCTTCTGTCGAGTAAACAAATTTTCCTAATCTTTCTGTTCAAGCGCCATCTAC” belongs 0.468 RPM ratio (pull-down/input); to “GATGATTGTTCTCCCAGCTGATGAATTTGTGCGCTCGAGTAAACAAATTTTCCTAATCTTTCTGTTCAAGCGCCATCTAC”, 1.87 RPM ratio (pull-down/input); to “GATGATTGTTCTCCCAGCTGATGAATTCCTTTTATCGAGTAAACAAATTTTCCTAATCTTTCTGTTCAAGCGCCATCTAC”, 0.345 RPM ratio (pull-down/input).
In the case of “GATGATTGTTCTCCCAGCTGATGAATTCTATTAATCGAGTAAACAAATTTTCCTAATCTTTCTGTTCAAGCGCCATCTAC”, the binding signal is 0.561 RPM ratio (pull-down/input).
To “GATGATTGTTCTCCCAGCTGATGAATTAGCGCATTCGAGTAAACAAATTTTCCTAATCTTTCTGTTCAAGCGCCATCTAC” belongs 7.23 RPM ratio (pull-down/input); to “GATGATTGTTCTCCCAGCTGATGAATTTATTATATCGAGTAAACAAATTTTCCTAATCTTTCTGTTCAAGCGCCATCTAC”, 2.18 RPM ratio (pull-down/input).
To “GATGATTGTTCTCCCAGCTGATGAATTCCGGCGTTCGAGTAAACAAATTTTCCTAATCTTTCTGTTCAAGCGCCATCTAC” belongs 1.07 RPM ratio (pull-down/input); to “GATGATTGTTCTCCCAGCTGATGAATTCGCATGATCGAGTAAACAAATTTTCCTAATCTTTCTGTTCAAGCGCCATCTAC”, 0.877 RPM ratio (pull-down/input); to “GATGATTGTTCTCCCAGCTGATGAATTGCTAACTTCGAGTAAACAAATTTTCCTAATCTTTCTGTTCAAGCGCCATCTAC”, 0.723 RPM ratio (pull-down/input).
To “GATGATTGTTCTCCCAGCTGATGAATTTTTGTTCTCGAGTAAACAAATTTTCCTAATCTTTCTGTTCAAGCGCCATCTAC” belongs 0.494 RPM ratio (pull-down/input).
In the case of “GATGATTGTTCTCCCAGCTGATGAATTTCCCGTGTCGAGTAAACAAATTTTCCTAATCTTTCTGTTCAAGCGCCATCTAC”, the binding signal was 0.287 RPM ratio (pull-down/input).
As for “GATGATTGTTCTCCCAGCTGATGAATTGTGGACCTCGAGTAAACAAATTTTCCTAATCTTTCTGTTCAAGCGCCATCTAC”, the binding signal was 0.571 RPM ratio (pull-down/input).
For the sequence “GATGATTGTTCTCCCAGCTGATGAATTAGTTCTGTCGAGTAAACAAATTTTCCTAATCTTTCTGTTCAAGCGCCATCTAC”, the binding signal was 0.398 RPM ratio (pull-down/input).
To “GATGATTGTTCTCCCAGCTGATGAATTATTGCGATCGAGTAAACAAATTTTCCTAATCTTTCTGTTCAAGCGCCATCTAC” belongs 1.08 RPM ratio (pull-down/input); to “GATGATTGTTCTCCCAGCTGATGAATTCGGATGGTCGAGTAAACAAATTTTCCTAATCTTTCTGTTCAAGCGCCATCTAC”, 0.433 RPM ratio (pull-down/input).
To “GATGATTGTTCTCCCAGCTGATGAATTCTTAGTTTCGAGTAAACAAATTTTCCTAATCTTTCTGTTCAAGCGCCATCTAC” belongs 0.302 RPM ratio (pull-down/input); to “GATGATTGTTCTCCCAGCTGATGAATTGAGACTTTCGAGTAAACAAATTTTCCTAATCTTTCTGTTCAAGCGCCATCTAC”, 1.22 RPM ratio (pull-down/input).
To “GATGATTGTTCTCCCAGCTGATGAATTCCGATTGTCGAGTAAACAAATTTTCCTAATCTTTCTGTTCAAGCGCCATCTAC” belongs 1.93 RPM ratio (pull-down/input); to “GATGATTGTTCTCCCAGCTGATGAATTTGTTTGTTCGAGTAAACAAATTTTCCTAATCTTTCTGTTCAAGCGCCATCTAC”, 7.56 RPM ratio (pull-down/input); to “GATGATTGTTCTCCCAGCTGATGAATTTATTGTGTCGAGTAAACAAATTTTCCTAATCTTTCTGTTCAAGCGCCATCTAC”, 6.95 RPM ratio (pull-down/input).
Take “GATGATTGTTCTCCCAGCTGATGAATTTCGCTTGTCGAGTAAACAAATTTTCCTAATCTTTCTGTTCAAGCGCCATCTAC”: the binding signal was 3.29 RPM ratio (pull-down/input).
To “GATGATTGTTCTCCCAGCTGATGAATTTTTGGGGTCGAGTAAACAAATTTTCCTAATCTTTCTGTTCAAGCGCCATCTAC” belongs 0.233 RPM ratio (pull-down/input); to “GATGATTGTTCTCCCAGCTGATGAATTATTTTATTCGAGTAAACAAATTTTCCTAATCTTTCTGTTCAAGCGCCATCTAC”, 0.489 RPM ratio (pull-down/input); to “GATGATTGTTCTCCCAGCTGATGAATTTGTGGTGTCGAGTAAACAAATTTTCCTAATCTTTCTGTTCAAGCGCCATCTAC”, 6.2 RPM ratio (pull-down/input).
To “GATGATTGTTCTCCCAGCTGATGAATTTTGTATGTCGAGTAAACAAATTTTCCTAATCTTTCTGTTCAAGCGCCATCTAC” belongs 6.01 RPM ratio (pull-down/input); to “GATGATTGTTCTCCCAGCTGATGAATTATATTTGTCGAGTAAACAAATTTTCCTAATCTTTCTGTTCAAGCGCCATCTAC”, 5.66 RPM ratio (pull-down/input).
To “GATGATTGTTCTCCCAGCTGATGAATTGCCCGAGTCGAGTAAACAAATTTTCCTAATCTTTCTGTTCAAGCGCCATCTAC” belongs 0.303 RPM ratio (pull-down/input); to “GATGATTGTTCTCCCAGCTGATGAATTTTATTGCTCGAGTAAACAAATTTTCCTAATCTTTCTGTTCAAGCGCCATCTAC”, 2.06 RPM ratio (pull-down/input).
With “GATGATTGTTCTCCCAGCTGATGAATTCCGTGCCTCGAGTAAACAAATTTTCCTAATCTTTCTGTTCAAGCGCCATCTAC”, the binding signal was 0.796 RPM ratio (pull-down/input).
To “GATGATTGTTCTCCCAGCTGATGAATTATTATTGTCGAGTAAACAAATTTTCCTAATCTTTCTGTTCAAGCGCCATCTAC” belongs 2.61 RPM ratio (pull-down/input).

The record behind these values is article PMC12820563, “FoxP3 forms a head-to-head dimer in vivo and stabilizes its multimerization on adjacent microsatellites”.
